In the library only some 1.5% were active in any assay of this set; here they are far more common.
12-LOX inh = ALOX12 (human) lipoxygenase inhibition; P18054; purified 12hLO, xylenol orange hydroperoxide absorbance; Potency, µM (top dose mostly 108 µM), for inactives: at the top dose activity change, negative = inhibition, usual class: inhibitors; 580,000 compounds, 1.1% hits; AID 1671190; note: potency is the fitted concentration of half-maximal effect; % is set by controls: 0 for no effect and ±100 for the full control effect
Target sequence (P18054 whole entry, looked up): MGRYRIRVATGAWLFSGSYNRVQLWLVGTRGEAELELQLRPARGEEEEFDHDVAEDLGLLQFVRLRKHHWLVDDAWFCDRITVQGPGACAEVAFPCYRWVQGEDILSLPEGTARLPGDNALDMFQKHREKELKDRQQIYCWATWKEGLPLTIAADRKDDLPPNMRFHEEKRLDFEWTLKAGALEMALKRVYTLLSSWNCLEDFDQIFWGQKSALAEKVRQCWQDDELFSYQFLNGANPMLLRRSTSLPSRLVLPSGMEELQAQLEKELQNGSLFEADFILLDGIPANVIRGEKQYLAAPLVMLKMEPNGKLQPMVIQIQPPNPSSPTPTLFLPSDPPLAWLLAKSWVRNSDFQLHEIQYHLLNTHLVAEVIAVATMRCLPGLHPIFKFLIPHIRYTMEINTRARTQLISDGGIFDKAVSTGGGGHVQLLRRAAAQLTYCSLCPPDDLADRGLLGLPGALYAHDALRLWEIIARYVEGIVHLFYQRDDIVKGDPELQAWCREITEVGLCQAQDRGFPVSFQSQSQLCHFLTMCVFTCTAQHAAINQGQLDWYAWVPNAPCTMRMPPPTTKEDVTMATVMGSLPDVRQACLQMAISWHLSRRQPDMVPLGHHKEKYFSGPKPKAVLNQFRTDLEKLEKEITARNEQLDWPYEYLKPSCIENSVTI
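Hydroperoxide product was detected by ferrous iron/xylenol orange as the 573 to 405 nm absorbance ratio. Arachidonic acid at 40 uM (final) was turned over for 30 min at room temperature by 150 nM human 12hLO, pH 7.0 Hepes buffer, after 15 min compound preincubation.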
Nrf2 ARE act = activators of Nrf2 (ARE) signaling. AREc32 ARE-luciferase reporter (MCF7-derived line), luminescence, 24 h. Potency, µM (doses to about 46.1 µM), for the others: at the top dose activation, hits mostly activators. 410,000 compounds, 0.31% hits; note: potency is the fitted concentration of half-maximal effect; % of control where 0% means no effect; nearly all actives have a fitted effect of over 65% in size
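AREc32 cells carrying an ARE-driven firefly luciferase, 1000 cells/well in OPTI-MEM with 5% FBS, dosed after overnight attachment and incubated 24 hr at 37 deg C. Steady-Glo luminescence read after 30 min at RT.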
uPA surface inh = inhibitors of cell surface uPA generation; Potency, µM (series often up to 38.3 µM), for inactives: at the top dose activity change, negative = inhibition, usual class: inhibitors; AID 540303; 330,000 compounds, 0.31% hits; cell surface uPA generation assay, qHTS; active = well fitted inhibition curve with a large enough effect; inconclusive = small, poorly fitted or top-dose-only effect; inactive = no such curve, though single readings can be large or run the other way; tested in mouse RAW 264.7 cells; note: potency is the fitted concentration of half-maximal effect; % is set by controls: 0 for no effect and ±100 for the full control effect; nearly all actives have a fitted effect of over 55% in size
IL2 activator = IL-2 activation; IL-2 activation reporter assay, cell-based qHTS; stimulated with anti-CD3/CD4/CD28 beads; in transgenic mouse T cells; activation, % (series mostly up to about 46 µM); 360,000 compounds, 0.065% hits; in the data active = activation above about 50%; inconclusive = mostly about 30% to 49%; note: 0% is about no effect
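Unstimulated transgenic mouse T cells preincubated 60 min with compound, then stimulated with anti-CD3/anti-CD4-coated beads plus anti-CD28 for 18 h at 37 degrees C. IL-2 response read as EGFP and DsRed fluorescence by plate cytometry.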
a7 integrin act = activators of alpha7 integrin expression for muscular dystrophy. 350,000 compounds, 0.064% hits. AID 624291. Potency, µM (series often up to 38.3 µM), without a hit: at the highest dose activation, most hits filed as activators. alpha7betagal myoblasts, beta-gal FDG fluorescence, 48 h;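 note: potency is the fitted concentration of half-maximal effect; 100% = response of the positive control SU9516; nearly all actives have a fitted effect of over 60% in size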
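Alpha7betagal+/- myoblasts (passage 13) were plated 16-24 hr, then exposed to compounds (1:260 dilution of DMSO stock) for 48 hours at 37C. After MPER lysis, β-galactosidase reporter activity was read as FDG fluorescence (ex 480/em 540) after 30 minutes.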
* = called active by the depositor; ? = inconclusive; . = not tested or not shown; ! = not confirmed by another sample; [ ] = remark or other dose. Unless noted, calls come from the whole dose curve; as a rule, active = well fitted curve in the direction sought with a large enough effect; inconclusive = small, poorly fitted or top-dose-only effect, or another doubt; inactive = no such curve, though single readings can be large; an effect the other way counts as inactive or inconclusive.

SMILES	12-LOX inh	Nrf2 ARE act	uPA surface inh	IL2 activator	a7 integrin act
Cc1ccc(C2=C(O)C(=O)C(c3ccc(C)cc3)=C(O)C2=O)cc1	1.1µM*	-1%	-1%	-3	-20%
C[C@@H](CC(=O)O)[C@@H](N)C(=O)O	20µM*!	.	.	.	.
CCCc1c(C(=O)NC(C)C)nnn1-c1ccc(C)cc1	2%	.	.	.	.
COCCNC(=S)N/N=C(\C)c1ccc(Cl)c(Cl)c1	?	6%	-20%	-1	15%
O=S(=O)(O)Sc1ccccc1	?	3%	.	-4	-17%
O=S(=O)(NC[C@H]1Cn2c(-c3ccc(F)cc3)cnc2CO1)c1ccc(Cl)cc1	50µM*	.	.	.	.
CCCNC(=O)Cn1nc(-c2cccc([N+](=O)[O-])c2)c2ccccc2c1=O	-22%	.	.	.	.
FC(F)(F)c1cccc(N/N=C/c2cccc(Br)c2)c1	-92%	.	.	.	.
CC(NC(=O)C1CC1)C(c1cccs1)N1CCN(c2ccccc2)CC1 (configuration not stated)	7%	0%	-15%	0	-5%
Cc1nc(-c2c3n(c(=O)n(CC(=O)Nc4ccccc4F)c2=O)CCCC3)no1	4%	.	.	.	.
Cc1c(Cl)cccc1NC(=O)C[C@H]1NC(=O)c2ccccc2NC1=O	13%	.	.	.	.
CN(C)c1ccnc(-c2ccccc2C(F)(F)F)n1	50µM*	.	.	.	.
COc1ccc(CC(=O)N2CC[C@H]3CC(=O)N(C4CC4)CC[C@H]3C2)cc1	21%[176 µM]	.	.	.	.
Cc1cc(C)n(-c2ccc(=O)n(CC(=O)Nc3ccccc3)n2)n1	-7%	.	.	.	.
Cc1cc(=S)[nH]c2c(C)cccc12	1.1µM*!	0%	9%	1	3%
CSc1nc(N)nc(SCCS(=O)(=O)c2ccc(Cl)cc2)c1C#N	0%	13µM*	?	-1	-59%
CCNc1c(NS(=O)(=O)c2ccc(F)cc2F)c(=O)oc2ccccc12	-29%	.	.	.	.
Cc1ccc(-c2cc(C(=O)OCC(=O)NCC3CCCO3)c3ccccc3n2)o1 (configuration not stated)	19%	.	.	.	.
Cc1cc(C)c2c(N)c(C(=O)NN3CC(=O)N(c4ccccc4)CC3=O)sc2n1	50µM*	0%	15%	2	13%
COc1ccc(/C=C2\SC(=S)N(C(Cc3ccccc3)C(=O)O)C2=O)cc1 (configuration not stated)	18µM*	1%	1%	0	-30%
S=C(Nc1nc2c(s1)CCCC2)NC1CC1	45µM*	7%	-3%	-3	2%
COC(=O)C1=C(C)N(Cc2ccccc2)C(=S)N[C@H]1c1ccccc1	?	4%	?	0	7%
Nc1c(C(=O)c2ccc(Cl)cc2)oc2ccccc12	-11%	21%	1%	0	5%
CCSC1=NC(C)(C)C=C(/C=C/c2ccc(Cl)cc2Cl)N1	40µM*	?	-10%	-4	-40%
Cc1ccc(C(=O)N2CCC3(CC2)NC(=O)N(c2cccc(F)c2)N3)cc1	2.5µM*	.	.	.	.
SMILES	12-LOX inh	Nrf2 ARE act	uPA surface inh	IL2 activator	a7 integrin act
COc1ccccc1NC(=O)Cc1csc(NC(=S)Nc2ccccc2)n1	18µM*	3%	.	-2	13%
CCOc1ccc(C(=O)N2CCC3(CC2)NC(=O)N(c2ccc(F)cc2)N3)cc1	2.2µM*	.	.	.	.
S=C(NCCSCc1c(Cl)cccc1Cl)Nc1ccccc1	35µM*	0%	-1%	-4	-32%
COc1ccc(C2COc3cc(O)ccc3C2)c(OC)c1O (configuration not stated)	35µM*	1%	?	0	-34%
Cc1cc2ccccc2n1CC(=O)NCc1ccccc1	11%	.	.	.	.
Cc1cc(C)cc(Oc2coc3c(CN(C)C)c(O)ccc3c2=O)c1	6.3µM*	0%	2%	5	5%
S=C(NC(=NC=C(Cl)Cl)c1ccc(Cl)cc1)Nc1ccc(Cl)cc1	20µM*	.	.	.	.
O=C(O)c1cccc(N/N=C/c2cccc3ccccc23)c1	?	0%	5%	0	-11%
O=C(Nc1cccc(F)c1)c1nnc(CSCC(=O)N2CCN(c3ccccc3)CC2)s1	-9%	.	.	.	.
Oc1ccc(Br)cc1-c1cc(-c2ccco2)[nH]n1	?	3.5µM*	0%	-2	1%
O=S(=O)(N1CC=C(c2c[nH]c3cc(F)ccc23)CC1)N1CCCCCC1	16µM*	.	.	.	.
CCOc1ccccc1C(=O)N1CCC2(CC1)N=C(c1cccc(Br)c1)NO2	14%	.	.	.	.
COc1ccc(C(CC(=O)c2ccc(O)cc2)S(=O)(=O)c2ccc(C)cc2)cc1 (configuration not stated)	?	13µM*	?	-3	-37%
Cc1cccc(NC(=O)C(=O)N/N=C/c2ccncc2)c1	-5%	0%	-1%	-1	-13%
CC(=O)c1cc(C(=O)N2CCC(O)(c3ccc(C)cn3)CC2)c(=O)[nH]c1C	3%	.	.	.	.
COC/C=C/C1=CC2=CC(=O)C(C)(OC(=O)c3cnc4ccccc4n3)C(=O)C2=CN1C(CO)CO (configuration not stated)	7.1µM*	-1%	5%	1	15%
Cc1nn2c3c(cnc2c1-c1ccccc1)C(=O)CC(c1ccco1)C3 (configuration not stated)	-8%	1.3µM*	0%	-1	-37%
COC(=O)C1=C(C)N=C2SC=C(CC(=O)N3CCCC3)N2C1c1ccc(OC)cc1 (configuration not stated)	42%	.	.	.	.
Cc1ccc(C(=O)NCC(c2ccco2)N2CCc3ccccc3C2)cc1C (configuration not stated)	?	5%	-3%	-3	-21%
COc1ccccc1C(=O)Nc1ccnn1C1CCN(Cc2cn(C)c3ccccc23)CC1	-7%	-1%	10µM*	0	-72%
C=CC[C@H]1CC(C)=C[C@H](CC=C)N1Cc1ccc(CN(C)S(C)(=O)=O)o1	107%	.	.	.	.
CC(C)COc1ccc(CN)cc1	1%	.	.	.	.
Clc1ccc(Nc2ncnc3c2cnn3-c2ccccc2)cc1	25µM*	-1%	8%	-3	-36%
